Assay results as given in PubChem BioAssay.
Active and inactive are the calls of the source.

Test: S. pombe growth modifiers, basal conditions – strain 972, OD600, 24 h, no modulator, primary screen (AID 1090);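 note: basal condition with compound alone and no growth modifier present; test concentration not given here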
Settings: S. pombe 972 growth, higher = more signal, called active from +8 up or from −8 down

| Structure (SMILES) | z-score |
| --- | --- |
| COc1ccc(COC(=O)NN=C2C[C@@H](O)[C@@H](O)[C@@H]3[C@@H]4C(=O)N(C[C@@H]5CCCO5)C(=O)[C@@H]4CC[C@H]23)cc1 | 0.247 (inactive) |
| CCOC(=O)[C@H](Cc1ccccc1)NC(=O)CCC1CC(OC(=O)NCCc2ccc(F)cc2)CC2(CCCC(COC(=O)NCCC(C)C)O2)O1 (stereo partly specified) | 0.902 (inactive) |
| COC(=O)CC=C[C@@H](C)[C@@H](C=NOC[C@@H](O)[C@H]1O[C@@H]2OC(C)(C)O[C@@H]2[C@H]1O)OC | 0.429 (inactive) |
| C[C@]12CCC3c4ccc(OCC5CO5)cc4CCC3C1CC[C@@H]2O (stereo partly specified) | -4.77 (inactive) |
| CCOC(=O)CCN1C(=O)[C@H]2[C@H]3[C@H](O)[C@H](O)CC(=NO[C@@H]4O[C@H](CO)[C@@H](O)[C@H](O)[C@H]4O)[C@@H]3CC[C@H]2C1=O | -0.664 (inactive) |
| CC(CCN1CCCCc2nc(C)c(C)cc21)=NO[C@H](C)c1cn([C@@H]2COC[C@H]2O)nn1 | 1.07 (inactive) |
| COc1ccc(COC(=O)NN=C2C[C@@H](O)[C@@H](O)[C@@H]3[C@@H]4C(=O)N(c5cccc(Oc6ccccc6)c5)C(=O)[C@@H]4CC[C@H]23)cc1 | -0.655 (inactive) |
| CC=CC1=C(CO)[C@H](O)[C@H]2O[C@H]2[C@@H]1O | 1.03 (inactive) |
| CC1(C)O[C@H]2OC([C@H](O)CON3C(=O)c4ccccc4C3=O)[C@H](O)[C@H]2O1 (stereo partly specified) | -0.344 (inactive) |
| CCOC(=O)NN=C1C[C@@H](O)[C@@H](O)[C@@H]2[C@@H]3C(=O)N(CC)C(=O)[C@@H]3CC[C@H]12 | 0.324 (inactive) |
| CC(=O)OC[C@H]1O[C@@H](ON=C(C)CCC(=O)OC[C@H]2O[C@H](C#Cc3ccccc3)C=C[C@@H]2Oc2ccc(C)cc2)[C@H](OC(C)=O)[C@@H](OC(C)=O)[C@@H]1OC(C)=O | 0.882 (inactive) |
| Cc1cc2c(nc1C)CCCCN2CC(O)CN1CCCc2nc(-c3ccc(Br)cc3)ccc21 (stereo unspecified) | -0.616 (inactive) |
| CCOC(=O)CCN1C(=O)[C@H]2[C@H]3[C@H](O)[C@H](O)CC(=NOCC=C(C)CCC=C(C)C)[C@@H]3CC[C@H]2C1=O | 0.237 (inactive) |
| CC(=O)OC[C@H]1O[C@@H](ON=C(C)CCN2CCCCc3nc(C)c(C)cc32)[C@H](OC(C)=O)[C@@H](OC(C)=O)[C@@H]1OC(C)=O | -0.149 (inactive) |
| CC(=O)OC[C@H]1O[C@H](CCON=C(C)C)C=C[C@@H]1OC(C)=O | 0.568 (inactive) |
| CCCNC(=O)OC[C@H]1O[C@H](CCON=C[C@@H](NS(=O)(=O)c2ccc(C)cc2)[C@H](C)C=CCC(=O)OC)C=C[C@@H]1Oc1ccc(OC)cc1 | 0.331 (inactive) |
| CCCC[C@H]1CN2[C@@H](CC[C@@H](C)[C@@H]2c2ccc(Br)cc2)C(=O)O1 | -16.5 (active) |
| CCC1=NOC(CCC2CC(OC(=O)NCc3cccc4c3OCO4)CC3(CCCC(COC(=O)NCCc4ccc(Cl)cc4)O3)O2)C1 (stereo unspecified) | 0.232 (inactive) |

| Structure (SMILES) | z-score |
| --- | --- |
| COc1ccc(O[C@H]2C=C[C@@H](C#Cc3ccccc3)O[C@@H]2CO)cc1 | -20.4 (active) |
| CC(C)CON=C1[C@H]2CCn3c(=O)n(C)c(=O)n3[C@H]2[C@H](O)[C@@H]2O[C@H]12 | -0.08 (inactive) |
| COC(=O)[C@@H]1CC[C@H](C)[C@@H](c2ccc(Br)cc2)N1C[C@@H](O)CN=[N+]=[N-] | -10.1 (active) |
| COC(=O)[C@H](C)NC(=O)CCC1CC(OC(=O)NCCc2ccc(F)cc2)CC2(CCCC(COC(=O)NCc3ccccc3)O2)O1 (stereo partly specified) | 1.04 (inactive) |
| O=C1C[C@H](c2ccccc2)[C@H](c2ccc(Br)cc2)O1 | -11.8 (active) |
| COc1ccc(O[C@H]2C=C[C@@H](c3ccccc3)O[C@@H]2COC(=O)CCC(C)=NOC[C@@H](O)COCc2ccco2)cc1 | -0.761 (inactive) |
| O=C1[C@H]2[C@H]3[C@H](O)[C@H](O)CC(=NOCc4ccccc4)[C@@H]3CC[C@H]2C(=O)N1c1cccc(Oc2ccccc2)c1 | 0.277 (inactive) |
| O=C1[C@H]2[C@H]3[C@H](O)[C@H](O)CC(=NOC[C@@H](O)COCc4ccco4)[C@@H]3CC[C@H]2C(=O)N1Cc1ccc2c(c1)OCO2 | 0.674 (inactive) |
| CCOC(=O)[C@H](CC(C)C)NC(=O)CCC1CC(OC(=O)NCc2ccc3c(c2)OCO3)CC2(CCCC(COC(=O)NCc3ccccc3)O2)O1 (stereo partly specified) | 1.12 (inactive) |
| O=C1C2=CC[C@H]3C(=O)N(C4CCCCC4)C(=O)[C@H]3[C@H]2[C@H](O)[C@@H]2O[C@H]12 | -6.78 (inactive) |
| C=CCOCC1CN2[C@@H](CC[C@@H](C)[C@@H]2c2ccc(Br)cc2)C(=O)O1 (stereo partly specified) | -0.592 (inactive) |
| CCOC(=O)[C@H](Cc1ccccc1)NC(=O)CCC1CC(OC(=O)NCc2ccc3c(c2)OCO3)CC2(CCCC(COC(=O)NCCOc3ccccc3)O2)O1 (stereo partly specified) | 0.486 (inactive) |
| CCN1C(=O)[C@H]2[C@H]3[C@H](O)[C@H](O)CC(=NO[C@@H](C)c4cc(-c5c(C)cc(C)cc5C)no4)[C@@H]3CC[C@H]2C1=O | -1.15 (inactive) |
| O=C(NN=C1C[C@@H](O)[C@@H](O)[C@@H]2[C@@H]3C(=O)N(c4ccc(F)cc4F)C(=O)[C@@H]3CC[C@H]12)OCc1ccccc1 | -2.08 (inactive) |
| CC#CCOCCC=C1c2ccccc2[C@@H](OC)[C@@H]1C | -2.52 (inactive) |
| CC(CCC(=O)OC[C@H]1O[C@H](C#Cc2ccccc2)C=C[C@@H]1Oc1ccc(C)cc1)=NO[C@H](C)c1cn([C@@H]2COC[C@H]2O)nn1 | -0.688 (inactive) |
| COC(=O)[C@@H]1CC[C@H](C)[C@@H](c2ccc(C)cc2)N1C(=O)c1ccc(C=NOC[C@H]2O[C@H](c3ccccc3)C=C[C@@H]2Oc2ccc(OC)cc2)cc1 | 0.267 (inactive) |
| CC(=O)OC[C@H]1O[C@@H](ON=C2[C@H]3CCn4c(=O)n(-c5ccccc5)c(=O)n4[C@H]3[C@H](O)[C@@H]3O[C@H]23)[C@H](OC(C)=O)[C@@H](OC(C)=O)[C@@H]1OC(C)=O | -0.598 (inactive) |
